Hits are enriched below; roughly 1.6% of the tested compounds scored in any of these assays.
KCNQ2 pot: KCNQ2 (rat) channel potentiation. CHO-K1 KCNQ2, FluxOR thallium flux fluorescence; hits give high values. B-score at 10 µM. actives 0.54% (n = 310,000). AID 2239;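 active = fluorescence ratio B-score at least 3 SD of library B-scores, with initial fluorescence B-score within 3 of them, cut at about 5.3 in these data; same plate scores as AID 2156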;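 note: B-score of peak minus minimum over baseline fluorescence ratio after K+ and Tl+ stimulus; positive B-score means potentiation of KCNQ2 with more thallium influx and brighter signal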
Target sequence (O88943 whole entry, looked up): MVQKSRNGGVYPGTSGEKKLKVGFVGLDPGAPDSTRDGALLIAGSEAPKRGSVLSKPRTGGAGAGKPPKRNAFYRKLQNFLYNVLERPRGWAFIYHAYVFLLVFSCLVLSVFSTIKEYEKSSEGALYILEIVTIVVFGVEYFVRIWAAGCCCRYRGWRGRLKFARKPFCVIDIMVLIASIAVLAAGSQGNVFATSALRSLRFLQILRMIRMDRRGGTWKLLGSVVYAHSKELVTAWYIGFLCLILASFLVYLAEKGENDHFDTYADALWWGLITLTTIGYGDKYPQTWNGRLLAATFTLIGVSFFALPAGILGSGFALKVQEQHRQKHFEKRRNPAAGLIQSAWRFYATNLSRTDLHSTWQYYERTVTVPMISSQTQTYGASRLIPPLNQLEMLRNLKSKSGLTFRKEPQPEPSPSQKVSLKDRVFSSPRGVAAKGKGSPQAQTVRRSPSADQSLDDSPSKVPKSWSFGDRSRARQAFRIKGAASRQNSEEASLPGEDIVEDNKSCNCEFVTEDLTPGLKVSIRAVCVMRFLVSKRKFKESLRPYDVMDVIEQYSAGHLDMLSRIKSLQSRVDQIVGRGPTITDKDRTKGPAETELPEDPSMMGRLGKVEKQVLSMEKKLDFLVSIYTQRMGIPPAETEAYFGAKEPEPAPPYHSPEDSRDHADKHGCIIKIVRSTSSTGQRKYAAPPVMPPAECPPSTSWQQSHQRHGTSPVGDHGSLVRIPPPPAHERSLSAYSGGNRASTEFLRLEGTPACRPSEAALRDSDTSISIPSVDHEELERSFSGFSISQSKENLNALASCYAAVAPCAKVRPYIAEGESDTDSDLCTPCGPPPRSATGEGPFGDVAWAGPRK
KCNQ2 inh: inhibitors of rat KCNQ2 potassium channel. O88943. CHO-K1 KCNQ2, FluxOR thallium flux, 20 min; hits give low values. B-score at 10 µM. actives 1.1% (n = 310,000). AID 2156;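 active = fluorescence ratio B-score at most minus 3 library SDs, with starting brightness B-score within 2 library SDs, cut at about -5.5 in these data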
Kir21 confirm: confirmation of mouse Kir2.1 potassium channel inhibitors. Kir2.1-expressing cells, FluxOR thallium flux fluorescence; hits give low values. Tl flux remaining, % of negative control (hits give low values), % at 10 µM. AID 2032. actives 41% (n = 2,300). shares compounds with KCNQ2 pot;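 active = Primary-screen hit whose thallium flux fell at least 3 control SD below untreated wells in both duplicates, with normal baseline fluorescence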;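 note: 0% = blank wells without stimulus and 100% = stimulated no-compound controls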
HEK293 Tl flux: alters thallium flux in parental HEK293 cells, Kir2.1 counter-screen | FluxOR thallium flux fluorescence; 0% = unstimulated blank wells | shares compounds with KCNQ2 pot | FluxOR signal as % of negative control (100 = no effect), % at 10 µM | AID 2105 | actives 19% (n = 2,300);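 active = dye signal at least 3 control SD above or below untreated wells in both duplicates, raw fluorescence within 3, either direction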;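 note: percent is based on the flux ratio of peak minus minimum fluorescence over baseline F0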
CHO-K1 Tl ctr: counter-screen for KCNQ2 potentiators: effect in parental CHO-K1 cells | FluxOR thallium flux fluorescence; zero = vehicle mean+3SD, 100% = vehicle-minus-blank window | shares compounds with KCNQ2 pot | actives 43% (n = 1,200) | AID 2282 | activity increase over 3SD of controls, % at 10 µM;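 active = signal rise of at least 3 SD above the untreated control mean, in both duplicate wells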;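 note: counter screen of KCNQ2 potentiator hits so any rise reflects channel-independent effects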
KCNQ1 pot spec: tests whether KCNQ2 potentiators also act on human KCNQ1. shares compounds with KCNQ2 pot. actives 28% (n = 1,200). AID 2283. activation over 3SD threshold, % at 10 µM. CHO KCNQ1 stable, FluxOR thallium flux fluorescence; beyond 3SD, as % of vehicle-control signal;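 active = fluorescence ratio rise of at least 3 SD of vehicle wells above their mean, in both replicate wells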;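 note: 0% = vehicle mean plus 3 SD and 100% = vehicle minus unstimulated blank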
KCNQ2 pot confirm: confirmation of rat KCNQ2 potassium channel potentiators; potentiation, less the hit threshold, % at 10 µM; shares compounds with KCNQ2 pot; CHO-KCNQ2 cells, FluxOR thallium flux fluorescence; actives 68% (n = 1,200);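 active = fluorescence ratio rising 3 SD or more over the vehicle control mean in both replicates, plus primary screen hit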;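 note: peak minus minimum thallium fluorescence divided by baseline after K/Tl stimulus; 0% = vehicle mean plus 3 SD and 100% = vehicle minus unstimulated blank difference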
Kir2-1 sel: selectivity of KCNQ2 potentiators: effect on mouse Kir2.1 | shares compounds with KCNQ2 pot | HEK293 Kir2.1, FluxOR thallium flux fluorescence | activity over 3SD threshold, % at 10 µM | actives 2% (n = 1,200) | AID 2345;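 active = fluorescence ratio rise of at least 3 SD above the vehicle-control mean, seen in both replicates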;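 note: 0% = vehicle mean plus 3 SD and 100% = vehicle minus no-stimulus blank window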
KCNQ2 W236L MoA: potentiates the retigabine-insensitive rat KCNQ2 W236L mutant channel. shares compounds with KCNQ2 pot. CHO KCNQ2-W236L, automated patch clamp current. current increase over 3SD of negative controls (%), hits give high values, % at 25 µM. actives 10% (n = 940);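 active = current increase at least 3 SD of the untreated controls above them in both duplicate recordings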
Starred values were filed as active, the others as inactive; i = inactive; x = no result shown.

SMILES | KCNQ2 pot | KCNQ2 inh | Kir21 confirm | HEK293 Tl flux | others
CC1(C)CC(n2c(=S)[nH]c3ccccc3c2=O)CCO1 (centres undefined) | 0.74 | i | x | x
CCN1c2ccccc2-c2nc3ccccc3n2C1c1ccco1 (centres undefined) | x | i | i | i
O=c1cc(-c2ccccc2)nc2c(-c3ccccc3)c(C(F)(F)F)[nH]n12 | 23* | i | i | 366%* | CHO-K1 Tl ctr=6.8*;KCNQ1 pot spec=-17;KCNQ2 pot confirm=94*;Kir2-1 sel=-29;KCNQ2 W236L MoA=i
COC(=O)c1c(-c2ccc(F)cc2)csc1NC(=O)C1CCCO1 (centres undefined) | 0.46 | i | x | x
Cc1nn(C)cc1C(C(=O)NC1CCCCC1)N(C(=O)Cc1cccs1)c1ccc(F)cc1 (centres undefined) | 1.2 | i | x | x
Cc1ccccc1C1NC(c2ccccc2C)C([N+](=O)[O-])C(C)(C)C1[N+](=O)[O-] (centres undefined) | 0.41 | i | x | x
Oc1ccc(Br)cc1-c1cc(-c2ccco2)[nH]n1 | x | i | x | x
CC(C)(C)c1ccc(C(=O)c2c[nH]c(C(=O)NCc3cccnc3)c2)cc1 | x | i | x | x
N#CC(c1ccc(O)cc1)c1ncc(C(F)(F)F)cc1Cl (centres undefined) | 2.2 | i | 48%* | i
CC(C)c1ccc(/C=C/C(=O)NC2CCCCC2)cc1 | 0.67 | i | x | x
COc1cc(/C=N/NS(=O)(=O)c2ccc(Br)cc2)ccc1O | 0.12 | i | x | x
CN1CCN(C(=O)CSc2nc(-c3ccco3)cc(C(F)(F)F)n2)CC1 | 0.86 | i | x | x
Cc1cc(C)c(NC(=O)CC(C)(C)C)c(Cl)c1 | 25* | i | i | i | CHO-K1 Tl ctr=-8;KCNQ1 pot spec=-28;KCNQ2 pot confirm=73*;Kir2-1 sel=-29;KCNQ2 W236L MoA=i
c1ccc(-c2nc3ccccc3[nH]2)nc1 | x | i | x | x
CCCc1nnc(NC(=O)c2nc(S(=O)(=O)Cc3cccc(C)c3)ncc2Cl)s1 | 15* | i | x | x | CHO-K1 Tl ctr=-11;KCNQ1 pot spec=-46;KCNQ2 pot confirm=99*;Kir2-1 sel=-72;KCNQ2 W236L MoA=34%*
Cc1ccc(C(=O)C(OC(=O)CN2C(=O)c3ccccc3C2=O)c2ccccc2)cc1 (centres undefined) | 1.9 | i | x | x
CC(C)(C)c1nc(SCC(=O)c2ccccc2)c2ccccc2n1 | 19* | i | i | i | CHO-K1 Tl ctr=-2;KCNQ1 pot spec=52*;KCNQ2 pot confirm=26*;Kir2-1 sel=-30;KCNQ2 W236L MoA=i
CSCC[C@H](NC(=O)Nc1cccc(Br)c1)C(=O)O | 0.97 | i | x | x
CCOc1ccc(CNC(=O)c2ccc3c(c2)N(CC)CCS3)cc1 | x | i | x | x
Nc1ccc(-n2nncc2-c2ccccc2)cc1 | 0.04 | i | x | x
COc1ccccc1C(CCNCc1ccc(N(C)C)cc1)c1ccc(OC(C)C)cc1 (centres undefined) | x | i | x | x
Cc1cc(S(=O)(=O)N2CCCC2)ccc1OCC(=O)NCc1ccccc1 | 0.05 | i | x | x
Cc1cccc(C(=O)Oc2cc(C)[nH]c(=O)c2[N+](=O)[O-])c1 | 0.07 | i | x | x
COc1cccc(C(=O)NCCS(=O)(=O)NCc2ccco2)c1 | x | i | x | x
COC(=O)C1=CN(c2cccc(Cl)c2)C=C(C(=O)OC)C1c1cccc(OC)c1 | x | i | x | x
SMILES | KCNQ2 pot | KCNQ2 inh | Kir21 confirm | HEK293 Tl flux | others
CC12CCC(C(=O)NCc3ccc(Cl)cc3)(OC1=O)C2(C)C (centres undefined) | x | i | x | x
Cc1ccc(OCCNC(=O)c2ccc3c(c2)OCO3)cc1 | 0.22 | i | x | x
O=C(NC(=S)Nc1ccccc1Cl)c1ccco1 | 11* | i | i | 154%* | CHO-K1 Tl ctr=-15;KCNQ1 pot spec=-17;KCNQ2 pot confirm=4.7*;Kir2-1 sel=-30;KCNQ2 W236L MoA=i
COc1cc(NC(=O)c2ccccc2)c(OC)cc1Cl | x | i | x | x
O=S(=O)(c1ccccc1)N1CCCc2ccccc21 | x | i | 64%* | i
O=C(O)CCSc1ncnc2sc(-c3ccccc3)cc12 | 9.6* | i | i | 198%* | CHO-K1 Tl ctr=17*;KCNQ1 pot spec=3.1*;KCNQ2 pot confirm=33*;Kir2-1 sel=-21;KCNQ2 W236L MoA=16%*
CN(CC(=O)Nc1ccc(Cl)cc1)C(=O)Cn1[nH]c(=O)c2ccccc2c1=O | x | i | x | x
O=C(c1cc(COc2ccc3c(c2)CCCC3)on1)N1CCCC1 | 1.1 | i | i | i
CC1CC(C)CN(c2ncc3c(n2)CC(c2ccccc2)CC3=O)C1 (centres undefined) | x | i | x | x
C/C(CC(C)C)=N\NS(=O)(=O)c1ccc(C)c([N+](=O)[O-])c1 | x | i | x | x
CC(C)(C)c1ccc(C(=O)NC(=S)N2CCCCCC2)cc1 | 8.8* | i | i | 268%* | CHO-K1 Tl ctr=-24;KCNQ1 pot spec=37*;KCNQ2 pot confirm=0.7*;Kir2-1 sel=-21;KCNQ2 W236L MoA=4.9%*
O=C(Nc1ccc(F)cc1)c1ccc(CSc2ccc(Cl)cc2)o1 | 7.2* | i | i | i | CHO-K1 Tl ctr=2.2*;KCNQ1 pot spec=90*;KCNQ2 pot confirm=-9;Kir2-1 sel=-44;KCNQ2 W236L MoA=i
CC(Oc1ccc2ccc(=O)oc2c1)C(=O)NCCCn1ccnc1 (centres undefined) | x | i | x | x
Cn1c(=O)c2c(nc(Br)n2Cc2ccccc2Cl)n(C)c1=O | x | i | x | x
CCOC(=O)c1cnc(-c2ccccc2)nc1C(F)(F)F | x | i | x | x
CN(C)c1ccc(C(=O)c2ccc(N(C)C)c(N)c2)cc1N | x | i | x | x
O=C(CCC1CCCCC1)NNC(=O)NC12CC3CC(CC(C3)C1)C2 | 9.3* | i | i | i | CHO-K1 Tl ctr=-22;KCNQ1 pot spec=-62;KCNQ2 pot confirm=12*;Kir2-1 sel=-32;KCNQ2 W236L MoA=i
C=CCc1ccc(OCCCNCc2ccccc2)c(OC)c1 | 3.3 | i | 42%* | i
C=CCNC(=O)/C=C/c1c(F)cccc1Cl | 0.03 | i | x | x
COc1ccc(-c2nc(CN3CCCC(C(=O)NC4CCCC4)C3)c(C)o2)cc1 (centres undefined) | x | i | x | x
CC1=CC(C)(C)n2c(O)c(N=NC(N)=S)c3c(C)c(C)cc1c32 | 1.9 | i | x | x
CN(C)CCN(C(=O)c1ccc2c(c1)OCCO2)c1nc2ccc(Cl)cc2s1 | 0.29 | i | x | x
O=C(c1cc(COc2cccc(C(F)(F)F)c2)on1)N1CCC(c2ccccc2)CC1 | x | i | x | x
Clc1ccc(-c2ccnc(Oc3ccc4ccccc4c3)n2)cc1 | 0.46 | i | x | x
COc1ccc(CC(=O)Nc2ccc(N3CCCC3)c(C)c2)cc1 | 6.8* | i | 34%* | i | CHO-K1 Tl ctr=9.8*;KCNQ1 pot spec=57*;KCNQ2 pot confirm=22*;Kir2-1 sel=-99;KCNQ2 W236L MoA=i
CCCCN(CC)C(=O)c1cccc(Cl)c1 | 1.7 | i | x | x

Source: PubChem (Johns Hopkins Ion Channel Center)
